The values that follow come from PubChem BioAssay AID2316 (Broad Institute, 2010).

Hit rate of the full screen: of about 29,000 compounds, fewer than 10 were called active. These entries were drawn from the full list. Unmarked numbers belong to inactive results. The rule behind the calls is not given here.

The assay is described as follows: reversal of PD-1 mediated T-cell inhibition, primary screen, luminescence, primary human CD4 T cells, PD-L1 beads (AID 2316).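 Note: 0% = median vehicle wells and 100% = positive control.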 The following applies: CellTiter-Glo 96 h, hits give high values.
With `O=C(Nc1cccs1)N1CCN(C(=O)C2CCCO2)CC1` (centres undefined), the activation is -0.0221%.
`Cc1ccc(NC(=O)CSc2nnc(C)n2-c2ccc(F)cc2)cc1Cl`: the activation was 0.0225%.
In the case of `COc1ccc(S(=O)(=O)Nc2cccc3c2O[C@@H](CN(C)C(=O)Nc2ccccc2)[C@@H](C)CN([C@@H](C)CO)C3=O)cc1`, the activation is -2.12%.
Regarding `C[C@@H]1CN([C@@H](C)CO)C(=O)c2cc(NS(C)(=O)=O)ccc2O[C@@H]1CN(C)C(=O)Nc1ccc(F)cc1`, the activation is 2.2%.
As for `O=C1c2ccccc2S(=O)c2ccccc2S(=O)(=O)N1Cc1ccccc1` (centres undefined), the figure is -5.99%.
Under `Cc1ccc(Cl)cc1NC(=O)CN(c1cccc(Cl)c1C)S(C)(=O)=O` stands -5.55%.
As for `CS(=O)(=O)N(CC(=O)Nc1ccc2ccccc2c1)c1cc(Cl)c(Cl)cc1Cl`, the figure is 1.79%; as for `COc1ccc(S(=O)(=O)N(C)C[C@H]2Oc3ccc(NS(=O)(=O)c4ccc(F)cc4)cc3C(=O)N([C@H](C)CO)C[C@H]2C)cc1`, 1.51%.
With `COc1ccc(NC(=O)Nc2ccc3c(c2)C(=O)N([C@H](C)CO)C[C@@H](C)[C@H](CN(C)Cc2ccccc2)O3)cc1`, the activation is -0.421%.
Take `C[C@H]1CN([C@@H](C)CO)C(=O)c2cc(NS(C)(=O)=O)ccc2O[C@H]1CN(C)C(=O)Nc1ccc(C(F)(F)F)cc1`: the activation was 0.226%.
As for `O=C(NCc1ccccn1)C1CC(c2cccc(Br)c2)=NO1` (centres undefined), the figure is 1.86%; as for `C[C@H](CO)N1C[C@H](C)[C@@H](CN(C)S(C)(=O)=O)Oc2c(NC(=O)c3ccc(-c4nccs4)cc3)cccc2C1=O`, 0.392%; as for `COc1ccc(C(=O)CSc2nc3ccc(OC)cc3[nH]2)cc1`, 0.352%.
As for `Cc1noc(C)c1NC(=O)Nc1ccc2c(c1)C(=O)N([C@@H](C)CO)C[C@H](C)[C@H](CN(C)CC1CCCCC1)O2`, the figure is 1.03%; as for `C[C@@H]1CN([C@H](C)CO)C(=O)Cc2cc(NS(=O)(=O)c3ccc(F)cc3)ccc2O[C@H]1CN(C)C`, 2.25%.
On to `CS(=O)(=O)N(CC(=O)Nc1cc(Cl)ccc1Cl)c1ccc(Oc2ccccc2)cc1`, for which the activation is 0.0184%.
Under `Cc1ccc(S(=O)(=O)Nc2ccc3c(c2)C(=O)N([C@H](C)CO)C[C@H](C)[C@H](CN(C)Cc2ccc(C(=O)Nc4ccccc4N)cc2)OCCCC[C@@H](C)O3)cc1` stands -0.831%; under `O=C(Nc1ccccc1Cl)c1ccccc1S(=O)(=O)c1ccccc1[N+](=O)[O-]`, 1.95%.
Regarding `CS(=O)(=NS(=O)(=O)c1ccc(OC(F)(F)F)cc1)c1ccc(Cl)cc1` (centres undefined), the activation is 0.43%.
